Consider 63 compounds from the antibiotic and cytotoxicity screens of Wong et al. (2023).

About 3,300 (8.5%) of roughly 39,000 compounds were called active. Only a selection was taken, and actives are over-represented in it overall.

The subject of this assay is HepG2. The assay is described as follows: cytotoxicity call (relative viability < 0.9). Conditions: 10 µM.
As to `Cc1ccc(-c2nc(-c3ccc(Cl)cc3)cs2)cc1F`, the cytotoxicity call was “inactive”.
Consider `COc1ccc(C(N)=S)cn1`, for which the cytotoxicity call is “inactive”.
Turning to `Cc1ccc(S(=O)(=O)N(C)C[C@H]2Oc3ccc(NS(=O)(=O)c4ccc(F)cc4)cc3CC(=O)N([C@@H](C)CO)C[C@@H]2C)cc1`, the cytotoxicity call was “active”.
On to `COc1ccc(CN(C)C[C@@H]2OCCCC[C@H](C)Oc3ccc(NC(=O)Nc4ccc5c(c4)OCO5)cc3C(=O)N([C@@H](C)CO)C[C@H]2C)cc1`, for which the cytotoxicity call was “inactive”.
For `CN(C)C(=O)C[C@H]1CC[C@@H]2[C@H](COc3ccc(NS(=O)(=O)c4cccc(F)c4)cc3C(=O)N2C)O1`, the cytotoxicity call was “inactive”.
In the case of `CC(C)Cn1cnc2ccccc21`, the cytotoxicity call is “inactive”.
`COc1cccc(-c2cnc3c(c2)C(=O)N([C@H](C)CO)C[C@H](C)[C@H](CN(C)S(=O)(=O)c2cccc(OC)c2)O3)c1`: the cytotoxicity call is “inactive”.
For `O=C(NC1Cc2ccccc2C1)[C@@H]1[C@@H](CO)[C@@H]2Cn3c(cccc3=O)[C@@H]2N1C(=O)c1cnccn1`, the cytotoxicity call is “inactive”.
Consider `c1ccc(Nc2nc3c(ccc4ccccc43)s2)cc1`, for which the cytotoxicity call was “active”.
`COc1ccc(NC(=O)Nc2cccc3c2O[C@@H](CN(C)Cc2ccc(-c4ccccc4)cc2)[C@@H](C)CN([C@H](C)CO)C3=O)cc1`: the cytotoxicity call was “inactive”.
Regarding `O=C(O)[C@@H](O)Cc1ccc(O)c(O)c1`, the cytotoxicity call was “inactive”.
Turning to `Cc1ccc(S(=O)(=O)Nc2cccc3c2O[C@H](CN(C)Cc2ccc(-c4ccccc4)cc2)[C@H](C)CN([C@H](C)CO)C3=O)cc1`, the cytotoxicity call is “active”.
In the case of `C[C@H]1CN([C@@H](C)CO)C(=O)c2cc(NS(=O)(=O)c3ccccc3)ccc2O[C@H]1CN(C)Cc1ccc(-c2ccccc2)cc1`, the cytotoxicity call was “inactive”.
Take `C[C@@H]1CN([C@@H](C)CO)C(=O)c2cc(NC(=O)c3ccccc3)ccc2O[C@@H](C)CCCCO[C@H]1CN(C)C(=O)Nc1cccc2ccccc12`: the cytotoxicity call was “active”.
Turning to `C[C@H](CO)N1C[C@H](C)[C@@H](CN(C)Cc2ccc(Oc3ccccc3)cc2)Oc2ccc(NS(=O)(=O)c3ccccc3)cc2C1=O`, the cytotoxicity call is “inactive”.
`COCc1cn(CC[C@H]2CC[C@@H](NC(=O)CCN3CCCCC3)[C@H](CO)O2)nn1`: the cytotoxicity call is “inactive”.
For the compound `CS(=O)(=O)N1CCS(=O)(=O)[C@H]2CCN(CC3CC3)CC[C@@H]21`, the cytotoxicity call was “inactive”.
For the compound `CCCN1CCC2(CC1)NC(=O)N(CC(=O)N1CCN(C(=O)OCC)CC1)C2=O`, the cytotoxicity call is “inactive”.
For `COc1ccc(NC(=O)Nc2ccc3c(c2)C(=O)N([C@H](C)CO)C[C@@H](C)[C@@H](CN(C)Cc2ccccc2)OCCCC[C@H](C)O3)cc1`, the cytotoxicity call is “inactive”.
`C[C@@H]1CN([C@H](C)CO)C(=O)Cc2cc(NC(=O)Cc3cn(C)c4ccccc34)ccc2O[C@@H]1CN(C)CC1CCCCC1`: the cytotoxicity call was “inactive”.
Next, `COc1ccc(NC(=O)Nc2ccc3c(c2)C(=O)N([C@H](C)CO)C[C@@H](C)[C@H](CN(C)S(=O)(=O)c2ccc(C)cc2)OCCCC[C@@H](C)O3)cc1`: “inactive”.
Regarding `C[C@@H]1CCCCO[C@@H](CN(C)S(=O)(=O)c2ccc(Cl)cc2)[C@@H](C)CN([C@@H](C)CO)C(=O)c2cc(NC(=O)C3CCCCC3)ccc2O1`, the cytotoxicity call is “inactive”.
Take `C[C@H]1CN([C@@H](C)CO)C(=O)c2cccc(NC(=O)c3cnccn3)c2O[C@@H]1CN(C)S(=O)(=O)c1ccc(Cl)cc1`: the cytotoxicity call was “inactive”.
With `C[C@H]1CCCCO[C@@H](CN(C)C(=O)Nc2cccc3ccccc23)[C@@H](C)CN([C@@H](C)CO)C(=O)c2cc(NC(=O)Cc3ccccc3)ccc2O1`, the cytotoxicity call was “active”.
For `O=C(NCCCN1CCOCC1)[C@H]1[C@H](CO)[C@H]2Cn3c(cccc3=O)[C@@H]1N2C(=O)C1CCCC1`, the cytotoxicity call was “inactive”.
As for `C[C@@H]1CCCCO[C@H](CN(C)Cc2ccc(C(F)(F)F)cc2)[C@@H](C)CN([C@@H](C)CO)C(=O)c2cc(NC(=O)CCC(F)(F)F)ccc2O1`, the cytotoxicity call is “inactive”.
Turning to `C#CC1(O)CCC2C3CCC4=C(CCC(=O)C4)C3CCC21C` (configuration not stated), the cytotoxicity call is “inactive”.
Next, `C[C@@H]1CCCCO[C@@H](CN(C)Cc2ccc(C(=O)O)cc2)[C@H](C)CN([C@H](C)CO)C(=O)c2cc(NC(=O)Nc3ccc(C(F)(F)F)cc3)ccc2O1`: “inactive”.
Next, `O=C(CCCCCCC(=O)Nc1ccc([C@H]2C[C@@H](CSc3nc(-c4ccccc4)c(-c4ccccc4)o3)O[C@H](c3ccccc3)O2)cc1)NO`: “inactive”.
On to `C[C@H](CO)N1C[C@H](C)[C@@H](CN(C)C(=O)Nc2ccccc2)Oc2ccc(NC(=O)Nc3cccc4ccccc34)cc2C1=O`, for which the cytotoxicity call was “inactive”.
Turning to `C[C@@H]1CN([C@@H](C)CO)C(=O)Cc2cc(NC(=O)Cc3ccccc3)ccc2O[C@@H]1CN(C)Cc1ccc(C(F)(F)F)cc1`, the cytotoxicity call was “active”.
With `Cn1cnc(=N)c2[nH]cnc21` the entry was “inactive”.
On to `CC(C)(C)c1ccc(C(O)CCCN2CCC(C(O)(c3ccccc3)c3ccccc3)CC2)cc1` (configuration not stated), for which the cytotoxicity call is “active”.
For the compound `Cc1cccc(=O)n1CCCCN`, the cytotoxicity call was “inactive”.
For the compound `C[C@@H]1CCCCO[C@@H](CN(C)C(=O)Nc2cccc3ccccc23)[C@H](C)CN([C@H](C)CO)C(=O)c2cc(N(C)C)ccc2O1`, the cytotoxicity call was “inactive”.
As for `O=C(Nc1ccccc1)c1ccccc1O`, the cytotoxicity call is “active”.
As to `COc1ccc(NC(=O)N(C)C[C@H]2OCCCC[C@@H](C)Oc3ccc(NC(=O)Cc4ccccc4)cc3C(=O)N([C@H](C)CO)C[C@@H]2C)cc1`, the cytotoxicity call is “inactive”.
For `CCc1c(O)cc(O)c(C(=O)c2ccc(OCCN3CCOCC3)c(OC)c2)c1CC(=O)N(CCOC)CCOC`, the cytotoxicity call was “active”.
Regarding `COC(=O)C[C@H]1CC[C@@H]2[C@H](COC[C@@H](O)CN2S(=O)(=O)c2cn(C)cn2)O1`, the cytotoxicity call was “inactive”.
Regarding `OCc1ccc(O)cc1`, the cytotoxicity call is “inactive”.
Consider `CC(C)Oc1ccc(Cl)cc1CN`, for which the cytotoxicity call was “inactive”.
Take `CC(C)NCC(O)c1ccc2ccccc2c1.Cl` (configuration not stated): the cytotoxicity call was “inactive”.
As for `C[C@@H]1CN([C@H](C)CO)C(=O)Cc2cc(NC(=O)Nc3ccc(F)cc3)ccc2O[C@@H]1CN(C)Cc1ccc(Oc2ccccc2)cc1`, the cytotoxicity call is “active”.
With `Nc1ncnc2c1ncn2[C@@H]1C=C[C@H](CO)O1`, the cytotoxicity call is “inactive”.
Take `CC(C)NC(=O)N(C)C[C@@H]1Oc2c(NS(=O)(=O)c3ccc(Cl)cc3)cccc2C(=O)N([C@H](C)CO)C[C@H]1C`: the cytotoxicity call is “inactive”.
Regarding `C[C@@H]1CN([C@H](C)CO)C(=O)c2cccc(NC(=O)Nc3ccc(F)cc3)c2O[C@H]1CN(C)C(=O)Nc1ccc(C(F)(F)F)cc1`, the cytotoxicity call is “inactive”.
With `COc1ccc2c3c([nH]c2c1)[C@@H](CO)N(Cc1ccccc1)C[C@]13CCN(CC1)C(=O)Nc1cccc(c1)F` the entry was “inactive”.
In the case of `C[C@@H]1CN([C@H](C)CO)C(=O)Cc2cc(NC(=O)Cc3cn(C)c4ccccc34)ccc2O[C@H]1CN(C)Cc1ccc(Oc2ccccc2)cc1`, the cytotoxicity call is “inactive”.
Take `COc1ccc(S(=O)(=O)Nc2ccc3c(c2)C(=O)N([C@H](C)CO)C[C@H](C)[C@H](CN(C)C(=O)Nc2cccc4ccccc24)OCCCC[C@@H](C)O3)cc1`: the cytotoxicity call is “inactive”.
For `O=c1c(O)cc([C@H]2Oc3cc(O)cc(O)c3C[C@H]2O)c2cc([C@H]3Oc4cc(O)cc(O)c4C[C@H]3O)cc(O)c(O)c1-2`, the cytotoxicity call was “inactive”.
For `C[C@@H]1CCCCO[C@@H](CN(C)C(=O)CCC(F)(F)F)[C@H](C)CN([C@H](C)CO)C(=O)c2cc(NC(=O)C3CCCCC3)ccc2O1`, the cytotoxicity call was “inactive”.
For the compound `CC(C)NC(=O)Nc1ccc2c(c1)C(=O)N([C@H](C)CO)C[C@@H](C)[C@@H](CN(C)S(=O)(=O)c1ccccc1)O2`, the cytotoxicity call is “inactive”.
With `C[C@H](CO)N1C[C@H](C)[C@@H](CN(C)S(=O)(=O)c2cn(C)cn2)Oc2c(NC(=O)c3nc4ccccc4s3)cccc2C1=O` the entry was “inactive”; with `COc1ccc(CNC(=O)C[C@H]2CC[C@H]3[C@@H](COc4ccc(NC(=O)C5CC5)cc4C(=O)N3C)O2)cc1`, “inactive”; with `CC(C)N1C[C@@H](CN(C)Cc2ccc(Oc3ccccc3)cc2)Oc2c(NC(=O)c3ccncc3)cccc2C1=O`, “active”.
Next, `C[C@H](CO)N1C[C@H](C)[C@H](CN(C)Cc2ccccc2)OCCCC[C@H](C)Oc2ccc(NS(=O)(=O)c3ccc(Cl)cc3)cc2C1=O`: “inactive”; `C[C@@H]1CN([C@@H](C)CO)C(=O)c2cc(NC(=O)c3ccncc3)ccc2O[C@@H]1CN(C)S(=O)(=O)c1cccs1`: “inactive”.
`Cc1cccc(S(=O)(=O)N2C[C@H](O)COC[C@H]3O[C@H](CC(=O)NCCCN4CCOCC4)CC[C@@H]32)c1`: the cytotoxicity call was “inactive”.
With `CC(C)NC(=O)N(C)C[C@H]1Oc2ccc(NC(=O)Cc3ccccc3)cc2CC(=O)N([C@@H](C)CO)C[C@@H]1C`, the cytotoxicity call is “inactive”.
Regarding `Cc1noc(C)c1S(=O)(=O)Nc1cccc2c1O[C@@H](CN(C)CC1CC1)[C@@H](C)CN([C@H](C)CO)C2=O`, the cytotoxicity call is “inactive”.
For the compound `COc1ccc(S(=O)(=O)Nc2ccc3c(c2)CC(=O)N([C@H](C)CO)C[C@H](C)[C@@H](CN(C)Cc2ccc(-c4ccccc4)cc2)O3)cc1`, the cytotoxicity call was “inactive”.
As for `CCn1c(Cl)nc2c1c(=O)n(C)c(=O)n2C`, the cytotoxicity call is “inactive”.
`COc1ccc(S(=O)(=O)Nc2ccc3c(c2)C(=O)N([C@@H](C)CO)C[C@H](C)[C@H](CN(C)Cc2ccc(-c4ccccc4)cc2)O3)cc1`: the cytotoxicity call is “inactive”.
